Measured values: PubChem BioAssay
“And” between values parts separate entries of the source, which are not always exact repeats. Equal entries are not always repeated. The source made the active and inactive calls.

Columns and labels:
[1] = tested on: PRMT1 (protein arginine N-methyltransferase 1); assay: small molecules binding arginine methyltransferase PRMT1 – biochemical, small-molecule microarray, 635 nm fluorescence, primary screen (AID 1088); conditions: higher = more signal;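 further: binding of Prmt1 protein to compounds spotted on small-molecule microarray slides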
[2] = growth effects on S. cerevisiae YJM789 – YJM789 clinical isolate, OD600, 24 h, basal, primary screen (AID 1089); conditions: higher = more signal, called active from +8 up or from −8 down;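 further: growth of clinical yeast isolate S. cerevisiae YJM 789 seeded 1000 cells per well; test concentration not given here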
[3] = S. pombe growth modifiers, basal conditions – strain 972, OD600, 24 h, no modulator, primary screen (AID 1090);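 further: basal condition with compound alone and no growth modifier present; test concentration not given here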; conditions: S. pombe 972 growth, higher = more signal, called active from +8 up or from −8 down
[4] = budding yeast growth modifiers under rapamycin – strain BY4716, OD600, 96 h, primary screen (AID 1091); further: test concentration not given here; conditions: S. cerevisiae BY4716 + rapamycin, higher = more signal, called active from +8 up or from −8 down
[5] = target: Torsin-1A-interacting protein 2 (Homo sapiens) (UniProt Q8NFQ8); assay: small molecules binding lysate-expressed LULL1 – cell lysate, human LULL1 lysate, 635/667 nm fluorescence, primary screen (AID 1092); conditions: small-molecule microarray, hLULL1 lysate binding, 635 nm fluorescence; higher = more signal;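 further: probe is lysate of COS7 cells overexpressing human LULL1; score merges per-feature 667 nm fluorescence with signal-to-noise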
[6] = optical density change of DRC41 E. coli – strain DRC41, OD650, 24 h, E. coli filamentation project, primary screen (AID 1093);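 further: MC1000 strain lacking acrAB efflux and sulA so SOS filamentation is blocked; test concentration not given here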; conditions: E. coli DRC41 growth, higher = more signal, called active from +8 up or from −8 down
[7] = probe aLefty2 binding to arrayed compounds – biochemical, biotinylated probe, 635/667 nm fluorescence, primary screen (AID 1094); conditions: small-molecule microarray, higher = more signal;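 further: score merges spot fluorescence near 667 nm with spot signal-to-noise ratio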
[8] = tested on: Noggin (protein binding on small-molecule microarray); assay: small molecules binding Noggin protein – biochemical, 635/667 nm fluorescence, primary screen (AID 1095); conditions: 635 nm fluorescence, higher = more signal;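 further: score merges 667 nm feature fluorescence with signal to noise over triplicate slides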
[9] = target: Neurogenic locus notch homolog protein 3 (Homo sapiens) (UniProt Q9UM47); assay: small molecules binding NOTCH3 protein – biochemical, 635/667 nm fluorescence, primary screen (AID 1096); conditions: small-molecule microarray, 635 nm fluorescence, higher = more signal
[10] = probe aEGFR binding to arrayed compounds – biochemical, biotinylated probe, 635/667 nm fluorescence, primary screen (AID 1097); conditions: small-molecule microarray, higher = more signal;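 further: probe is a biotinylated anti-EGFR antibody binding compounds printed on slides; score combines fluorescence near 667 nm and signal to noise of each spot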
[11] = tested on: Plasmodium falciparum Sir2 (PF13_0152, Sir2A); assay: Plasmodium falciparum Sir2A binding compounds – biochemical, small-molecule microarray, 635 nm fluorescence, primary screen (AID 1098); conditions: fluorescence 635 nm, higher = more signal;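 further: score merges spot fluorescence intensity with its signal-to-noise ratio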
[12] = probe aDKK1 binding to arrayed compounds – biochemical, biotinylated probe, 635/667 nm fluorescence, primary screen (AID 1099); conditions: small-molecule microarray, higher = more signal;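 further: score merges 667nm spot fluorescence with signal to noise across triplicate slides; reference of the scale not given here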
[13] = probe aCHRDL2 binding to arrayed compounds – biochemical, biotinylated probe, 635/667 nm fluorescence, primary screen (AID 1100); conditions: small-molecule microarray, higher = more signal
[14] = change in splice reporter luminescence, either direction, cell-based, HEK293, spliceosome inhibition project, primary screen (AID 1101); conditions: HEK293 splicing luciferase reporter, 24 h, higher = more signal, called active from +8 up or from −8 down;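 further: HEK293 cells carrying a splicing-competent luciferase reporter gene; test concentration not given here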
[15] = target: Fibroblast growth factor 10 (Homo sapiens) (UniProt O15520); assay: compounds binding fibroblast growth factor 10 – biochemical, small-molecule microarray, 635 nm fluorescence, primary screen (AID 1102); conditions: FGF10 binding, fluorescence 635 nm, higher = more signal
[16] = tested on: glycogen synthase kinase-3 (GSK3A per assay name; protocol says GSK3B); assay: compounds binding glycogen synthase kinase-3 – biochemical, small-molecule microarray, 635 nm fluorescence, GSK3A, primary screen (AID 1103); conditions: fluorescence 635 nm, higher = more signal; further: the record names both GSK3A and GSK3B
[17] = target: Epidermal growth factor receptor (Homo sapiens) (UniProt P00533); assay: compounds binding epidermal growth factor receptor – biochemical, small-molecule microarray, 635 nm fluorescence, primary screen (AID 1104); conditions: EGFR binding, higher = more signal;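 further: score merges 667 nm emission intensity with spot signal to noise over triplicate slides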
[18] = target: Follistatin-related protein 3 (Homo sapiens) (UniProt O95633); assay: compounds binding follistatin-related protein 3 – biochemical, small-molecule microarray, 635 nm fluorescence, primary screen (AID 1105); conditions: FSTL3 binding, higher = more signal;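 further: score merges emission near 667 nm and signal to noise per printed spot across three slides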
[19] = target: Dickkopf-related protein 1 (Homo sapiens) (UniProt O94907); assay: small molecules binding DKK1 protein – biochemical, small-molecule microarray, 635 nm fluorescence scan, primary screen (AID 1106); conditions: higher = more signal;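 further: score merges emission near 667 nm with signal to noise over three replicate slides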
[20] = tested on: Inhibin beta A chain (activin A); assay: small molecules binding activin A – biochemical, small-molecule microarray, 635 nm fluorescence scan, primary screen (AID 1107); conditions: INHBA, higher = more signal;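 further: mouse activin A protein probed at 4.33 µg/mL on printed slides; score merges bound-protein fluorescence near 667 nm with spot signal-to-noise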

Sequence of Epidermal growth factor receptor (Homo sapiens) (P00533 whole entry, looked up): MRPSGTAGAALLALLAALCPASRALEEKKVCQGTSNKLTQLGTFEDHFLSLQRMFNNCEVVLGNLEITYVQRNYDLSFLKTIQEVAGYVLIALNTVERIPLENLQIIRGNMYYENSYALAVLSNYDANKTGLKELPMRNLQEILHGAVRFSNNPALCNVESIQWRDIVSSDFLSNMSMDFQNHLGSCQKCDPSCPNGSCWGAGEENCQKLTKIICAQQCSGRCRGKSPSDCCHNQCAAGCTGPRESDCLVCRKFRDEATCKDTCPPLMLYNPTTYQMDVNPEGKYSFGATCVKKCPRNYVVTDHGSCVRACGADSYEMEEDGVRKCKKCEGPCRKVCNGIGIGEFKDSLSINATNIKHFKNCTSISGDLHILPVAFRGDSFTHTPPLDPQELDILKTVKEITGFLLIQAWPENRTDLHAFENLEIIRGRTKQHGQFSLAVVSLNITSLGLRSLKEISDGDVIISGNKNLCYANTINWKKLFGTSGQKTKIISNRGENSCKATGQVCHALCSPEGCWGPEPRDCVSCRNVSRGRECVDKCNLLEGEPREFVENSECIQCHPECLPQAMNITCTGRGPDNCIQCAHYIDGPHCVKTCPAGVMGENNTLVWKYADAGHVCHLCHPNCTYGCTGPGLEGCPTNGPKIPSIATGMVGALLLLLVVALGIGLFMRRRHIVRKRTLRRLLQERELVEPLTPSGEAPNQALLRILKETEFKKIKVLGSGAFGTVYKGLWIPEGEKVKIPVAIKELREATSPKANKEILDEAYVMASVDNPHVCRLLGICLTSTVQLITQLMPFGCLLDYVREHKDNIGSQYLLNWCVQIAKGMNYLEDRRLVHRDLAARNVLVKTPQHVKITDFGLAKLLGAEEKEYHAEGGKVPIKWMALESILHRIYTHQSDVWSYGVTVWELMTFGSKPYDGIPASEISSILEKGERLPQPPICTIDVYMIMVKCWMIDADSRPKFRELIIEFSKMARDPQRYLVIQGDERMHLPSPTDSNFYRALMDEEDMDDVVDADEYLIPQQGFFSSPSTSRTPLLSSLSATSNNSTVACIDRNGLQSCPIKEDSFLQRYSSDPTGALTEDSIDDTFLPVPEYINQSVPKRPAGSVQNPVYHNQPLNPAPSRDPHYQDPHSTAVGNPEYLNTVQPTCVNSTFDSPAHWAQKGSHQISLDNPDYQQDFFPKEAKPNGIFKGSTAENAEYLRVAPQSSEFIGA
Sequence of Neurogenic locus notch homolog protein 3 (Homo sapiens) (Q9UM47 whole entry, looked up): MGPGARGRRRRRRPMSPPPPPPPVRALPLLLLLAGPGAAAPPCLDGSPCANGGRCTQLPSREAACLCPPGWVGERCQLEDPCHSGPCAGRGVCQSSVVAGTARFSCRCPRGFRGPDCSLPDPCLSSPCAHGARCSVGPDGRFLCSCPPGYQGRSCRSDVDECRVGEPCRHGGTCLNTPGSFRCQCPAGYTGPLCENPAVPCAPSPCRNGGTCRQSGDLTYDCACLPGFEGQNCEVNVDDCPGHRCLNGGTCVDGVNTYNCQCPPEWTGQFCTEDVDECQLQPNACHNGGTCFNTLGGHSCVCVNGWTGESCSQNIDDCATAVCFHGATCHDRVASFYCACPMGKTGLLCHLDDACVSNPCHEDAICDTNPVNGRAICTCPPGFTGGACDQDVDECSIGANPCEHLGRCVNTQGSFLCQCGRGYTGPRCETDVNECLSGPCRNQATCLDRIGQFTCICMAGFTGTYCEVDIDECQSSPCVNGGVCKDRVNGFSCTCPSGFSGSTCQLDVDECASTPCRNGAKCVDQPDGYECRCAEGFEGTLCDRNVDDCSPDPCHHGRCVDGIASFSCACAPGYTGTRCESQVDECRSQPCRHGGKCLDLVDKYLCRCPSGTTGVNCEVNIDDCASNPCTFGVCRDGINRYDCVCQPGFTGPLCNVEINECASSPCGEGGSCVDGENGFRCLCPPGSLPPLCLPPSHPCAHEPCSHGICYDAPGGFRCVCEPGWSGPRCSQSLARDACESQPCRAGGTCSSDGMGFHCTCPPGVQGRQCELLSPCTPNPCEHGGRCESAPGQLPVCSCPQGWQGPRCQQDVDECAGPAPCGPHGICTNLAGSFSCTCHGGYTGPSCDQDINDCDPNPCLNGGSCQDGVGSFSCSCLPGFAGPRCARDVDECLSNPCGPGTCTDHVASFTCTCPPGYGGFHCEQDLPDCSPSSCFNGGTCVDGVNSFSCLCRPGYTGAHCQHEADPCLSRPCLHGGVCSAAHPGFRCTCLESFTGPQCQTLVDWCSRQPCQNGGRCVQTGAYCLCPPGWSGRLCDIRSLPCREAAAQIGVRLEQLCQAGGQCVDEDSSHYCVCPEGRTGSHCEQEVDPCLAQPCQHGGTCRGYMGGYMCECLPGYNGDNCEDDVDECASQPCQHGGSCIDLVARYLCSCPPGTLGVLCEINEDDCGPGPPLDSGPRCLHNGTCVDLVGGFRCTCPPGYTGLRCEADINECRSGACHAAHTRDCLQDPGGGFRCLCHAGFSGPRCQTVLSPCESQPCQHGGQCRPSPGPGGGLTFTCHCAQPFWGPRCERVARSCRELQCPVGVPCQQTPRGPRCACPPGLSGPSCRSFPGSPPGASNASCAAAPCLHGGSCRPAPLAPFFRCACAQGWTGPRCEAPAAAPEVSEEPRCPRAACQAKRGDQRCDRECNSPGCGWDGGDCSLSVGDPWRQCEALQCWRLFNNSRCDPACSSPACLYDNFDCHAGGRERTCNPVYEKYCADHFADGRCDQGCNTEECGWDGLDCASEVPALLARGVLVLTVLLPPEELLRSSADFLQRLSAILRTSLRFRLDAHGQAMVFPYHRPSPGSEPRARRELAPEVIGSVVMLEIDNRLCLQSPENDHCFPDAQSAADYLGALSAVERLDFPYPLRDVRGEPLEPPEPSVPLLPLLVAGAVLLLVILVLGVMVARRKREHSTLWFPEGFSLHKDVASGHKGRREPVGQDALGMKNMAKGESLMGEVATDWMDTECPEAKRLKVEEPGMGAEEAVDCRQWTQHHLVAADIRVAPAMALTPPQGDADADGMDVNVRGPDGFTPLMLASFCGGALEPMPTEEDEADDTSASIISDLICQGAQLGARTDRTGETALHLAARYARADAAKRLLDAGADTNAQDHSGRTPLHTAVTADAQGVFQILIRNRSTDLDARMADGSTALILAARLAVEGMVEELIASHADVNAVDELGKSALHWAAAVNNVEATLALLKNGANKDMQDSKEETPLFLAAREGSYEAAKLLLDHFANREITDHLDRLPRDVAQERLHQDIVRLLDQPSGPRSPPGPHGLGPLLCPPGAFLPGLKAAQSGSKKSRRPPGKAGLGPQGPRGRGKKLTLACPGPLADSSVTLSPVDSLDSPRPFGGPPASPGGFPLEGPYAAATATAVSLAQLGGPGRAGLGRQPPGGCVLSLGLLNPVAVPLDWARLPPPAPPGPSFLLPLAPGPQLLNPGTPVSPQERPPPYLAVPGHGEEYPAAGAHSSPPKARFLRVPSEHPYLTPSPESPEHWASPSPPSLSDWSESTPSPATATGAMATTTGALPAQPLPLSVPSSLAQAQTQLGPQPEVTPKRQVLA
Sequence of Fibroblast growth factor 10 (Homo sapiens) (O15520 whole entry, looked up): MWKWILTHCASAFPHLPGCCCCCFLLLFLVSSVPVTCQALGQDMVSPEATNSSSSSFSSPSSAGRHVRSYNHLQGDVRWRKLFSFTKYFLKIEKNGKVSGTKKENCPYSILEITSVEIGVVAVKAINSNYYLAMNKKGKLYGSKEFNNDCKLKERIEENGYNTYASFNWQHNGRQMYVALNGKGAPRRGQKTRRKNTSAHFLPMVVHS
Sequence of Dickkopf-related protein 1 (Homo sapiens) (O94907 whole entry, looked up): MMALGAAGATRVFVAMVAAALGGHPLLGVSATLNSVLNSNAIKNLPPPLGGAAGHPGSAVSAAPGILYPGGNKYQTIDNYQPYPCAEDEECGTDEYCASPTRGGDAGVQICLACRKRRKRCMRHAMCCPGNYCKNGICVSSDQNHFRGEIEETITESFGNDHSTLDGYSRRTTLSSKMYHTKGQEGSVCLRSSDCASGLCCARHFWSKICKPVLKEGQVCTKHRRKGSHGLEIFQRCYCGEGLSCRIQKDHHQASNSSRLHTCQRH
Sequence of Torsin-1A-interacting protein 2 (Homo sapiens) (Q8NFQ8 whole entry, looked up): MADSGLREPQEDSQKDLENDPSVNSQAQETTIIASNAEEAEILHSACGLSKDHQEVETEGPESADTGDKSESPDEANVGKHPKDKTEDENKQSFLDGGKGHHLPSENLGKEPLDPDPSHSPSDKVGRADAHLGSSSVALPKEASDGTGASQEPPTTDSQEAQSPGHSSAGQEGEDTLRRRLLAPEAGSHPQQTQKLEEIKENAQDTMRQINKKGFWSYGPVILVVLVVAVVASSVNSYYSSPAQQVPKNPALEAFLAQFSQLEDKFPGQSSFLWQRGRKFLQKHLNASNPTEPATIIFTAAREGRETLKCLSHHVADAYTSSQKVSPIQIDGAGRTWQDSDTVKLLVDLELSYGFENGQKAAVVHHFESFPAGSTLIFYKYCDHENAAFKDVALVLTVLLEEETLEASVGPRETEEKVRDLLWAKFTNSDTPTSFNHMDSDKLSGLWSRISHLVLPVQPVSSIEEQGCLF
Sequence of Follistatin-related protein 3 (Homo sapiens) (O95633 whole entry, looked up): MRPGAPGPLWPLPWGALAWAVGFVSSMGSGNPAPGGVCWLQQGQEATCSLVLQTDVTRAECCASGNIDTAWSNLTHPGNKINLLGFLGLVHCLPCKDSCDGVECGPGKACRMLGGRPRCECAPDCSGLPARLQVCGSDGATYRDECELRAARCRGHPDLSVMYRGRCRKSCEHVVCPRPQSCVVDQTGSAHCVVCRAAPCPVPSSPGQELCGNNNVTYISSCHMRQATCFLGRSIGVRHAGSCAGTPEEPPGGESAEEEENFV

C=CCN(CCCC)C(=O)C(c1cccs1)N(C(=O)/C=C\C(=O)O)c1ccc(CCO)cc1 (stereo not given)
composite z-score [1]: -1.13 and -0.631 | z-score [2]: -0.924 (inactive) and 0.0434 (inactive) | z-score [3]: -0.13 (inactive) and -0.354 (inactive) | z-score [4]: 0.161 (inactive) and 0.541 (inactive) | composite z-score [5]: 0.413 and 0.484 | z-score [6]: 0.0144 (inactive) and -0.312 (inactive) | composite z-score [7]: 0.0113 and -0.145 | composite z-score [8]: -2.58 and -3.71 | composite z-score [9]: -1.26 and -0.946 | composite z-score [10]: -0.315 and -0.346 | composite z-score [11]: -0.292 and 0.315 | composite z-score [12]: 0.219 and -0.11 | composite z-score [13]: 0.864 and 1.06 | z-score [14]: 0.243 (inactive) and -0.284 (inactive) | composite z-score [15]: -1.34 and -1.59 | composite z-score [16]: -1.58 and -1.35 | composite z-score [17]: -1.11 and -2.45 | composite z-score [18]: -0.963 and -2.14 | composite z-score [19]: -1.99 and -4.28 | composite z-score [20]: -1.22 and -1.99

COC(=O)[C@@]1(Cc2ccccc2)[C@H]2c3cc(C(=O)N(C)C)n(C[C@H](O)CO)c3C[C@H]2CN1C(=O)c1ccccc1
composite z-score [1]: -0.576 and -0.197 | z-score [2]: 0.745 (inactive) and 0.53 (inactive) | z-score [3]: -0.421 (inactive) and 0.883 (inactive) | z-score [4]: 0.565 (inactive) and 0.696 (inactive) | composite z-score [5]: 3.69 and 2.3 | z-score [6]: -0.527 (inactive) and -0.856 (inactive) | composite z-score [7]: -0.052 and 0.0305 | composite z-score [8]: -0.634 and -0.737 | composite z-score [9]: -0.349 and -0.0109 | composite z-score [10]: -0.228 and 0.0395 | composite z-score [11]: 0.544 and 0.831 | composite z-score [12]: 0.781 and 0.66 | composite z-score [13]: 0.761 and 1.21 | z-score [14]: -2.37 (inactive) and 1.46 (inactive) | composite z-score [15]: -0.397 and 0.483 | composite z-score [16]: -0.137 and -0.227 | composite z-score [17]: -0.647 and 0.374 | composite z-score [18]: -0.397 and 0.0048 | composite z-score [19]: -0.907 and -0.236 | composite z-score [20]: 0.985 and 1.1

C=CCN(CCCCC)C(=O)C1N(CCCCCCO)C(=O)C2C(C(=O)O)C3C=CC21O3 (stereo not given)
composite z-score [1]: 0.19 and -0.725 | z-score [2]: -0.657 (inactive) and -0.677 (inactive) | z-score [3]: -0.849 (inactive) and -0.744 (inactive) | z-score [4]: -0.44 (inactive) and -0.767 (inactive) | composite z-score [5]: 0.565 and 1.97 | z-score [6]: -0.617 (inactive) and -0.541 (inactive) | composite z-score [7]: -0.126 and -0.0198 | composite z-score [8]: -2.33 and -1.76 | composite z-score [9]: -0.968 and -0.32 | composite z-score [10]: -0.322 and -0.32 | composite z-score [11]: 1.34 and 1.33 | composite z-score [12]: -0.3 and -0.257 | composite z-score [13]: 0.933 and 0.677 | z-score [14]: -0.372 (inactive) and 0.305 (inactive) | composite z-score [15]: -1.23 and -1.99 | composite z-score [16]: -0.699 and -1.32 | composite z-score [17]: -1.76 and -2.1 | composite z-score [18]: -2.21 and -0.897 | composite z-score [19]: -3.08 and -2.95 | composite z-score [20]: -0.194 and -1.46

CC(C)N1CC=CC23O[C@@H]4C=CCCOC(=O)C4[C@H]2C(=O)N(C(C)CO)[C@@H]3C1=O (stereo not given in full)
composite z-score [1]: 1.18 and -0.323 | z-score [2]: -1.29 (inactive) and 0.11 (inactive) | z-score [3]: -1.18 (inactive) and -1.07 (inactive) | z-score [4]: -1.28 (inactive) and 0.687 (inactive) | composite z-score [5]: 3.21 and -0.371 | z-score [6]: 2.82 (inactive) and 2.22 (inactive) | composite z-score [7]: -0.0911 and -0.043 | composite z-score [8]: -1.14 and -0.975 | composite z-score [9]: -0.22 and -0.455 | composite z-score [10]: -0.317 and -0.308 | composite z-score [11]: 0.966 and -0.2 | composite z-score [12]: 0.802 and -0.0438 | composite z-score [13]: 1 and 0.404 | z-score [14]: -1.6 (inactive) and -1.03 (inactive) | composite z-score [15]: -0.858 and -0.457 | composite z-score [16]: -0.132 and -0.547 | composite z-score [17]: -1.71 and -0.693 | composite z-score [18]: -1.66 and -0.676 | composite z-score [19]: -2.56 and -0.647 | composite z-score [20]: 0.644 and 1.35

C[C@@H](ON=C1[C@H]2CCn3c(=O)n(-c4ccccc4)c(=O)n3[C@H]2[C@H](O)[C@@H]2O[C@H]12)c1cn([C@H](CO)Cc2ccccc2)nn1
composite z-score [1]: 0.587 | z-score [2]: -0.217 (inactive) | z-score [3]: -0.165 (inactive) | z-score [4]: 0.0121 (inactive) | composite z-score [5]: 0.61 | z-score [6]: 0.381 (inactive) | composite z-score [7]: -0.282 | composite z-score [8]: 0.557 | composite z-score [9]: 0.668 | composite z-score [10]: -0.194 | composite z-score [11]: 0.494 | composite z-score [12]: -0.173 | composite z-score [13]: -0.569 | z-score [14]: 0.211 (inactive) | composite z-score [15]: 0.416 | composite z-score [16]: 0.438 | composite z-score [17]: 0.419 | composite z-score [18]: 0.572 | composite z-score [19]: 0.462 | composite z-score [20]: -0.0477

COC(=O)CC=C[C@@H](C)[C@@H](CO)NS(=O)(=O)c1ccc(C)cc1
composite z-score [1]: -0.0055 and 0.604 | z-score [2]: 0.102 (inactive) and 0.479 (inactive) | z-score [3]: -0.178 (inactive) and -0.491 (inactive) | z-score [4]: 0.218 (inactive) and -0.249 (inactive) | composite z-score [5]: 0.0736 and 1.26 | z-score [6]: -0.0928 (inactive) and 0.0226 (inactive) | composite z-score [7]: -0.37 and -0.0533 | composite z-score [8]: 0.598 and 0.856 | composite z-score [9]: -0.15 and 0.745 | composite z-score [10]: -0.118 and 0.0192 | composite z-score [11]: 0.266 and 0.348 | composite z-score [12]: -0.393 and -0.371 | composite z-score [13]: -0.591 and -0.895 | z-score [14]: 0.538 (inactive) and -0.445 (inactive) | composite z-score [15]: 0.394 and 0.774 | composite z-score [16]: 0.635 and 0.827 | composite z-score [17]: 0.667 and 0.395 | composite z-score [18]: 0.505 and 1.3 | composite z-score [19]: 0.998 and 0.71 | composite z-score [20]: 0.0232 and -0.0806

C=CCN(C(=O)C1N(C(C)(C)CO)C(=O)C2C(C(=O)O)C3C=CC21O3)c1ccc(OC)cc1 (stereo not given)
composite z-score [1]: -0.504 and -1.28 | z-score [2]: 0.0659 (inactive) and 1.13 (inactive) | z-score [3]: -1.08 (inactive) and 0.202 (inactive) | z-score [4]: 0.558 (inactive) and 0.921 (inactive) | composite z-score [5]: 0.841 and 0.2 | z-score [6]: 2.3 (inactive) and 1.15 (inactive) | composite z-score [7]: 0.0499 and 0.0174 | composite z-score [8]: -2.91 and -3.66 | composite z-score [9]: -0.702 and -1.29 | composite z-score [10]: -0.263 and -0.315 | composite z-score [11]: -0.138 and 0.012 | composite z-score [12]: 0.0931 and -0.0192 | composite z-score [13]: 1.23 and 1.02 | z-score [14]: -1.01 (inactive) and 0.0922 (inactive) | composite z-score [15]: -0.966 and -2.03 | composite z-score [16]: -0.751 and -1.28 | composite z-score [17]: -1.84 and -1.43 | composite z-score [18]: -2.02 and -2.33 | composite z-score [19]: -4.14 and -3.71 | composite z-score [20]: -1.01 and -5.89

CO[C@@H]1C=CCC(=O)N2CCC[C@H]2C(=O)OC[C@H](C)C(=O)OC[C@H]1C
composite z-score [1]: 0.59 | z-score [2]: 0.741 (inactive) | z-score [3]: -0.295 (inactive) | z-score [4]: -0.606 (inactive) | composite z-score [5]: -0.246 | z-score [6]: 0.714 (inactive) | composite z-score [7]: -0.0693 | composite z-score [8]: 1.41 | composite z-score [9]: -0.13 | composite z-score [10]: 0.163 | composite z-score [11]: 0.517 | composite z-score [12]: -0.33 | composite z-score [13]: -0.966 | z-score [14]: -0.25 (inactive) | composite z-score [15]: 0.243 | composite z-score [16]: 0.396 | composite z-score [17]: 0.612 | composite z-score [18]: 0.875 | composite z-score [19]: 1.26 | composite z-score [20]: 0.358
